# Source: PubChem BioAssay AID463254 (National Center for Advancing Translational Sciences (NCATS), 2010)
# The campaign covered roughly 330,000 compounds. About 40 (0.01%) were called active. Calls come from the whole dose curve; as a rule, active = well fitted inhibition curve with a large enough effect; inconclusive = small, poorly fitted or top-dose-only effect, or effect the other way; inactive = flat fitted curve, though single readings scatter. What follows is part of a selection rich in actives, with near analogues and random picks from the rest. Entries that show only a call come without a potency.
# Target: Ubiquitin carboxyl-terminal hydrolase 2 (Homo sapiens) (UniProt O75604)
# Experiment: qHTS Assay for Inhibitors of Ubiquitin-specific Protease USP2a Using CHOP2 as the Reporter
# Conditions: USP2 core, Ub-CHOP2 coupled fluorogenic reporter, 485/531; series mostly up to 38.3 µM
# Source text: NIH Molecular Libraries Screening Centers Network [MLSCN] NIH Chemical Genomics Center [NCGC] MLSCN Grant: XO1-MH079852-01 PI Name: Nicholson, Ben. Progenra Inc, Malvern, PA NCGC Assay Overview: Homeostasis of cellular proteins is maintained through a combination of synthesis and degradation. The pathway that accounts for the majority of protein degradation is the ubiquitin-proteasomal pathway. Ubiquitin (Ub) is highly conserved in all cells and the generation of a multi-Ub chain typically targets proteins for degradation by the proteasome. However, ubiquitination is highly reversible and dynamic. Deubiquitination, the reverse process, is catalyzed through the action of enzymes referred to as isopeptidases or deubiquitinating enzymes (DUBs). This group of enzymes is collectively responsible for maintaining adequate pools of free ubiquitin and regulating the ubiquitination status of cellular proteins. The class of DUBs referred to as the ubiquitin-specific proteases (USP) family functions endoproteolytically to cleave Ub chains from a wide range of protein substrates. USP2a deubiquitinates fatty acid synthase (FASN) which has recently been identified as an emerging oncology target. To identify inhibitors of USP2a a cell-free assay was employed. […] The reporter enzyme chosen is an enterokinase called CHOP2, which is activated when the Ub is cleaved by USP2. The free and now activated reporter can subsequently act on its reporter substrate. Thus, this coupled assay gives a fluorescent read-out at excitation/emission wavelengths of 485/531. The assay was developed by Progenra, Inc. and has been licensed for sale by LifeSensors, Inc. as Ub-CHOP2-Reporter-Kit (#PR1101).
# NCGC Assay Protocol Summary: The assay buffer, prepared fresh at the day of the assay, contains 20mM Tris-HCl pH 8.0, 2mM CaCl2, 2mM beta-Mercaptoethanol, 0.05% CHAPS. 3ul of 20nM (10nM final) USP2 core, which is stored on ice, is dispensed into a medium-binding black solid Kalypsys 1,536 well plate using the Kalypsys dispenser. The assay plate is then pinned with 23nL compound with the Kalypsys pintool in columns 5-48. The controls are pinned as follows: column 1 two-fold dilutions of 2M NEM in duplicate; column 2 2M NEM (final concentration 38.2mM); column 3&4 DMSO. The assay plate is incubated at RT for 30min. Subsequently, 1.5uL of 100nM (25nM final) Ub-CHOP2 and 1.5uL of 100nM (25nM final) Reporter Substrate (both stored on ice and protected from light) were dispensed into the plate using the Kalypsys dispenser. Plates were read after 60min RT incubation on a ViewLux (Perkin Elmer) plate reader using the following wavelengths Ex 485nm /Em 531nm. Data were normalized to the to AC100 inhibition (NEM). Concentration-response curves were fitted to the normalized data and the concentration-response curves were then classified based on curve quality (r2), response magnitude and degree of measured activity. The time zero reading was used to flag fluorescence artifacts. Keywords: ubiquitination, deubiquitination, proteases, profluorescent, MLSMR, MLPCN, NIH Roadmap, qHTS, NCGC
# Potency is the fitted concentration of half-maximal effect.
# Chain of Ubiquitin carboxyl-terminal hydrolase 2 (Homo sapiens) (O75604 whole entry, looked up): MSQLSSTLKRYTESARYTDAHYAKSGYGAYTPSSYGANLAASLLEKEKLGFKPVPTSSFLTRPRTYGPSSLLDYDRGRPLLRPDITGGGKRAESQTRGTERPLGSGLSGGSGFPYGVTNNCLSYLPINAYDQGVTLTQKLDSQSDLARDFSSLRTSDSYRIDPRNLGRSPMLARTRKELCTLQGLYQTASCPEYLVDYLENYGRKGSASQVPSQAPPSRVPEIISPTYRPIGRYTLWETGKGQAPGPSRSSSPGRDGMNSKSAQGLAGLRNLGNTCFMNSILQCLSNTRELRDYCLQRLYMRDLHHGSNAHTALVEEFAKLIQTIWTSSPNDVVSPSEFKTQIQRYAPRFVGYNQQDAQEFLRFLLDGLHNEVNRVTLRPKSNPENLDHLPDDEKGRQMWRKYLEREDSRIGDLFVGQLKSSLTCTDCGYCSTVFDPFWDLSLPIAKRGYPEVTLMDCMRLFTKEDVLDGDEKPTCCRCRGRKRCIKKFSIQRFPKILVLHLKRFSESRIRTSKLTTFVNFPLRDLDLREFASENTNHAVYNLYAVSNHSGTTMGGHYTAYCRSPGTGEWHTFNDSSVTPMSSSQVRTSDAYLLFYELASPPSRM
Compound,"activity change, negative = inhibition",Potency
CC(C)(C)C(=O)NC1CC2CCCC(C1)N2C(=O)Nc1ccccc1F (stereo unspecified),inactive,–
O=C(CN1CCOCC1)N1CCCc2c1c(=O)oc1ccc(OCc3ccccc3)cc21,inactive,–
CCOC(=O)c1c(NC(=O)CCCN2CCOCC2)sc2c1CC(C)(C)OC2,inactive,–
COc1cc(N/C=C2\CC(=O)NC(C)=C2C#N)cc(OC)c1OC,inactive,–
Cc1cc(NS(=O)(=O)c2ccc(NC(=O)c3cccnc3)cc2)nc(C)n1,inactive,–
CCOc1ccc(NC(=O)c2ccc(NC(=O)COC(=O)c3ccc(NC(=O)CC#N)cc3)cc2)cc1,–,7.94 µM (active)
CCCOc1ccc(CN(CCO)CCO)cc1C(=O)OC,inactive,–
O=C(NNS(=O)(=O)c1ccc(F)cc1)c1cnccn1,inactive,–
CSc1ccc(NC(=O)N2CC(C)OC(C)C2)cc1 (stereo unspecified),inactive,–
O=C(COC(=O)c1cccc(Cl)c1)NC1CCCCCCC1,inactive,–
Cc1cccc(N2CCN(Cc3nc(C4CC4)no3)CC2)n1,inactive,–
Cc1c(C=O)c2ccccn2c1C(=O)c1ccncc1,inactive,–
O=C(Nc1cccc(Cl)c1)c1cncn1-c1ccc(F)cc1,inactive,–
O=c1[nH]c(=S)[nH]c2[nH]c(=S)[nH]c12,inactive,–
COc1ccc(CCOC(=O)CNC(=O)c2ccc(Cl)cc2Cl)cc1,inactive,–
CCCCN(Cc1ccccc1)C(=O)C1CCN(Cc2sccc2C)CC1,inactive,–
COc1ccc(NC(=O)CN(C)C(=O)c2cccc(S(=O)(=O)N3CCN(c4ccccc4)CC3)c2)cc1,inactive,–
Cc1sc(NC(=O)C2C3CCC(O3)C2C(=O)O)c(C(=O)OC(C)C)c1-c1ccc(Cl)cc1 (stereo unspecified),inactive,–
O=C(Nc1cc(N2CCOCC2)ncn1)NC1(C(F)(F)F)Oc2ccc(Cl)cc2O1 (stereo unspecified),inactive,–
CS(=O)(=O)c1ccc(-c2nnn(CC(=O)Nc3ccc4c(c3)OCCO4)n2)cc1,inactive,–
CCCC(C)C(=O)NCc1ccncc1 (stereo unspecified),inactive,–
CC(C)N1C(=O)N(c2ccccc2)C(C)(O)CC1(C)C (stereo unspecified),inactive,–

Compound,"activity change, negative = inhibition",Potency
O=C(CSc1ncnc2c1oc1ccccc12)NC1CCCC1,inactive,–
CCN(CC)C(=O)CSC(Nc1cccc(F)c1)=C(C#N)C#N,inactive,–
CC(C)Cc1nn2c(=O)cc(O)nc2s1,inactive,–
c1ccc2c(c1)C(=NC1CCCCC1)NC2=NC1CCCCC1,inactive,–
COc1cc(C)c(S(=O)(=O)N2CCOCC2)c(C)c1C,inactive,–
Cc1ccc(NS(=O)(=O)c2ccc3c(c2)CC(=O)N3)cc1Cl,inactive,–
Cc1ccc(NC(=O)C2CCC(C(C)(C)C)CC2)cc1S(=O)(=O)N1CCOCC1 (stereo unspecified),inactive,–
O=c1c2ccccc2[nH]c(=S)n1CCN1CCC(=C(c2ccc(F)cc2)c2ccc(F)cc2)CC1,inactive,–
C#CCOCCOCCOCCNc1nc(N2CCN(C(=O)CCCCCCCCCCNC(=O)Cn3cc(CCCCCN)nn3)CC2)nc(N2CCN(C(=O)CCCCCCCCCCNC(=O)[C@H](CO)n3cc(CCCSC)nn3)CC2)n1,inactive,–
CCC(C)NC(=O)C1CCC(=O)N1Cc1ccc(C)cc1 (stereo unspecified),inactive,–
CCOc1ccc(NS(=O)(=O)c2ccc(C(=O)NC3CCN(Cc4ccccc4)CC3)cc2)cc1,inactive,–
CCC(C)N1CC(=O)N2Cc3[nH]c4ccccc4c3C[C@H]2C1=O (stereo partly specified),inactive,–
O=C(CCc1nnc(Cc2ccc3c(c2)OCO3)o1)NCCc1ccccc1Cl,inactive,–
O=C(Cc1csc(Nc2nc(=S)[nH]c3ccccc23)n1)NCCCN1CCN(c2cccc(Cl)c2)CC1,inactive,–
CC1COC2C(O1)N(S(C)(=O)=O)CCN2S(C)(=O)=O (stereo unspecified),inactive,–
COc1ccc(C(c2nnnn2C2CCCCC2)N2CCN(c3ccccc3F)CC2)cc1 (stereo unspecified),inactive,–
CN(C)CCCNc1c2c(c(C#N)c3nc4ccccc4n13)CCC2,inactive,–
CCNC(=S)N(CCN(CC)CC)Cc1cc2cc3c(cc2[nH]c1=O)OCO3,inactive,–
Cn1c(CC(=O)NNC(=O)c2ccccc2F)nc2ccccc21,inactive,–
CC(C)CN(C(=O)CSc1nncn1C)C1CCS(=O)(=O)C1 (stereo unspecified),inactive,–
Cc1ccc(NC(=O)CCC(=O)c2ccc(Br)cc2)cc1,inactive,–
CC1CCN(C(=O)c2ccc(S(=O)(=O)Cc3cc(F)ccc3F)c([N+](=O)[O-])c2)CC1,inactive,–

Compound,"activity change, negative = inhibition",Potency
[O-][n+]1c2c(nn1-c1ccc(Cl)c(Cl)c1)-c1nonc1CC2,inactive,–
COC(=O)c1ccc(OC(=O)c2nn(C)cc2Cl)c(OC)c1,inactive,–
COc1ccc(Br)cc1CN(C)CC(=O)Nc1cc(Cl)cc(Cl)c1,inactive,–
CC(C)C1N=C2c3ccccc3N=C(SCC(=O)c3ccc(O)c(O)c3)N2C1=O (stereo unspecified),inactive,–
COc1cc2c(C(=O)N3CCN(C)CC3)c(CSc3ccccc3)n(C)c2cc1Br,inactive,–
Cc1ccc(NC(=O)Cn2cnc3c(OCc4ccccc4)ncnc32)cc1C,inactive,–
CC(c1ccco1)N(C(=O)Nc1ccccc1)C1CCCCC1 (stereo unspecified),inactive,–
CSc1ncc(C(=O)Nc2ccc(C)cc2C)c(C)n1,inactive,–
Cc1cc(C(F)(F)F)c(C#N)c(SCC(=O)NC2CC2)n1,inactive,–
COc1ccc(Nc2ncc(C(=O)N3CCN(c4ccccc4OC)CC3)c3ccccc23)cc1,inactive,–
CCC(C)n1c(-c2cc(OC)c(OC)c(OC)c2)nc2nc3ccccc3nc21 (stereo unspecified),inactive,–
CC(C)[C@@H]1NC(=O)c2cc([N+](=O)[O-])cc(I)c2NCCC[C@@H](C(=O)NC(CC(=O)O)C(N)=O)NC(=O)[C@H](CO)NC1=O (stereo partly specified),inactive,–
Cc1cc(C)c(NC(=O)CSc2nc3ccncc3[nH]2)c(C)c1,inactive,–
COc1cccc(CNS(=O)(=O)c2csc(C(N)=O)c2)c1,inactive,–
CN1C2CCC1/C(=C\c1ccccc1Cl)C(=O)/C2=C\c1ccccc1Cl,inactive,–
Cc1nc(SC(C)C)[nH]c(=O)c1Cc1ccccc1,inactive,–
Cc1ccc(S(=O)(=O)Nc2nc(N)n(-c3ccccc3)n2)cc1,inactive,–
CCOCCOCCC(C(=O)O)P(=O)(c1ccccc1)c1ccccc1 (stereo unspecified),inactive,–
CC(=O)c1ccc(NC(=O)C2CCCN2S(=O)(=O)c2cccs2)cc1 (stereo unspecified),inactive,–
CO[C@H]1[C@@H]2C=CO[C@@H](O[C@H]3O[C@@H](CO)[C@H](O)[C@@H](O)[C@@H]3O)[C@@H]2[C@@]2(CO)O[C@@H]12,inactive,–
CCOC(=O)C(CC)/C(C)=N\NC(=O)c1cccc(C)c1 (stereo unspecified),inactive,–
NS(=O)(=O)c1ccc(NC(=S)NC(=O)c2cccnc2)cc1,inactive,–

Compound,"activity change, negative = inhibition",Potency
CC(C)CC1NC(=O)c2cc(Cl)ccc2-n2c1nc1ccccc1c2=O (stereo unspecified),inactive,–
Cc1coc2c(O)cc3c(c12)OC1(N2CCCCC2)C(=O)NCCCC31 (stereo unspecified),inactive,–
Cc1cccc(C)c1NC(=O)C1(C)c2cccc[n+]2CC(=O)N1Cc1cccs1 (stereo unspecified),inactive,–
CCOc1nc(OCC)nc(-n2cc(-c3ccccc3)nn2)n1,inactive,–
O=C1C2C3C=CC(C3)C2C(=O)N1c1ccc(S(=O)(=O)Nc2nccs2)cc1 (stereo unspecified),inactive,–
Cc1ccc(-n2nc(C)c(C(=O)O)c2-n2cccc2)cc1,inactive,–
COc1ccc(C(CC(=O)Nc2ccc(C)cc2)NC(=O)C(F)(F)F)cc1 (stereo unspecified),inactive,–
COc1ccccc1/C=C/C(=O)OCC(=O)NC1CCCCCC1,inactive,–
Cc1c(-c2nn(C)c(=O)c3ccccc23)oc2ccc(F)cc2c1=O,inactive,–
O=C(CCS(=O)(=O)c1ccccc1Cl)Nc1ccc(S(=O)(=O)Nc2ncccn2)cc1,inactive,–
O=C(Oc1ccc([N+](=O)[O-])cc1)c1ccc(Cl)c(S(=O)(=O)N2CCCCC2)c1,inactive,–
CC(C)NC(=O)C(=O)NCCCOC(C)C,inactive,–
COc1cccc(CC2(CO)CCN(Cc3cnc(-c4cccc(C)c4)nc3)CC2)c1,inactive,–
Cn1c(SCC(=O)Nc2nccs2)nnc1-c1cccnc1,inactive,–
COc1ccc(OC)c(-c2c(=O)n(OCc3ccccc3Br)c3ccccc3[n+]2[O-])c1,inactive,–
Cc1ccc(C2=NN(C(=O)CSc3nc(N)cc(N)n3)C(c3ccco3)C2)cc1 (stereo unspecified),inactive,–
CC1CCc2c(nc3ncnn3c2Nc2ccc(OC(F)(F)F)cc2)C1 (stereo unspecified),inactive,–
CCC(=O)Nc1c(S(=O)(=O)c2ccccc2)c2nc3ccccc3nc2n1Cc1ccccc1,inactive,–
COc1ccc(C(=O)C2CCCN(C(=O)c3cc(C)on3)C2)cc1F (stereo unspecified),inactive,–
CC(=O)c1c(OCC(=O)N(C)C2CCCCC2)ccc2c(C)cc(=O)oc12,inactive,–
CN(C(=O)CCn1c(=S)oc2ccccc21)C1CCCCC1,inactive,–
C[C@@H]1C[C@@H]2O[C@H]2/C=C\C=C\C(=O)Cc2c(Cl)c(O)cc(O)c2C(=O)O1,inactive,–

Compound,"activity change, negative = inhibition",Potency
C=CCN(c1ccc(C(N)=O)cc1)S(C)(=O)=O,inactive,–
N#CCC(=O)Nc1ccc(C(=O)OCC(=O)Nc2sc3c(c2C#N)CCCC3)cc1,inactive,–
CC(=O)C1=C(C)NC(=O)NC1c1cc(Br)ccc1OCC#N (stereo unspecified),inactive,–
O=C(O)c1cc2c(cc1NC(=O)c1c(F)cccc1Cl)OCCCO2,inactive,–
CCCCOC(=O)c1ccc(NC(c2ccc(C)cc2)P(=O)(OC)OC)cc1 (stereo unspecified),inactive,–
COC(c1ccccc1)(c1ccccc1)C(Oc1nc(C)cc(C)n1)C(=O)O (stereo unspecified),inactive,–
Cc1cc(-c2n[nH]c(=S)n2/N=C/C(Br)=C/c2ccccc2)n[nH]1,inactive,–
CC(C)(C)n1ncc2c(=O)n(Cc3ccc(Cl)cc3)cnc21,inactive,–
COc1ccc(C(=O)N2CCc3cc(OC)c(OC)cc3C2c2cccc([N+](=O)[O-])c2)cc1 (stereo unspecified),inactive,–
COc1ccc2nc(NC3=NCN(CC4CCCO4)CN3)nc(C)c2c1 (stereo unspecified),inactive,–
CCN(CC)CCN1C(=O)C(=O)/C(=C(/O)c2cnn(-c3ccccc3)c2C)C1c1cccs1 (stereo unspecified),inactive,–
CC(C)(C)NC(=O)CSC(=Nc1ccccc1F)NC#N,inactive,–
CSc1nc(-c2ccco2)nn1C(=O)c1ccccc1Cl,inactive,–
C#CCOCCOCCOCCNc1nc(N2CCN(C(=O)CCCCCCCCCCNC(=O)[C@H]([C@@H](C)CC)n3cc(CCCCN=C(N)N)nn3)CC2)nc(N2CCN(C(=O)CCCCCCCCCCNC(=O)[C@H](CO)n3cc(CCCSC)nn3)CC2)n1,–,6.31 µM (active)
COc1ccccc1-n1c(C)nc2cc(C(=O)NCc3ccc4c(c3)OCO4)ccc21,inactive,–
CCOc1ccc(NC(=O)CCNC(=O)c2ccc(Br)cc2)cc1,inactive,–
COCc1ccc(C(=O)NC2CC(C)(C)Cc3c2cnn3-c2ccc(C)cc2)o1 (stereo unspecified),inactive,–
COc1ccc(C2COC(=O)C2=N)c(NC(=O)c2ccccc2)c1 (stereo unspecified),inactive,–
